# From PubChem
# TDP1 inh: qHTS Assay for Inhibitors of Tyrosyl-DNA Phosphodiesterase (TDP1); Tyrosyl-DNA phosphodiesterase 1 (Homo sapiens), Q9NUW8; recombinant TDP1, AlphaScreen DNA substrate cleavage; Potency, µM (doses to about 130 µM), for the others: at the highest dose activity change, negative = inhibition, most hits filed as inhibitors; 350,000 compounds, 0.28% hits; AID 485290, 2010; also: % is scaled to controls: 0 for no effect and ±100 for the full control effect; nearly all actives have a fitted effect of over 40% in size
# Target sequence (Q9NUW8 whole entry, looked up): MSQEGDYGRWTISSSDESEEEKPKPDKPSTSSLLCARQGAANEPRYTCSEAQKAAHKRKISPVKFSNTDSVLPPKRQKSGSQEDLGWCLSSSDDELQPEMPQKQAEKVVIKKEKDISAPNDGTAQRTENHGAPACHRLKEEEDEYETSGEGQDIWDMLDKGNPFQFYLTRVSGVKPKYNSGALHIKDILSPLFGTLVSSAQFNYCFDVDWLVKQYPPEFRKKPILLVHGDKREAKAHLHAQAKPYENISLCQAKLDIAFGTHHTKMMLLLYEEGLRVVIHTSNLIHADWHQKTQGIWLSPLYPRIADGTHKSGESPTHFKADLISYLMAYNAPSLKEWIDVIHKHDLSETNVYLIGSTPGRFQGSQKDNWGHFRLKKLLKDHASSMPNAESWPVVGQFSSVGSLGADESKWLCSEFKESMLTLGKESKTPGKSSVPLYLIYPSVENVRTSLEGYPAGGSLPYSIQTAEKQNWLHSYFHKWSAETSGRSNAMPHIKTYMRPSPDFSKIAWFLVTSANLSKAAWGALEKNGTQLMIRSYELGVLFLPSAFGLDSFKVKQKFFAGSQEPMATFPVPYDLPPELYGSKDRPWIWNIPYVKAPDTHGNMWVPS
#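 Recombinant human Tdp1 (E. coli-expressed, 1 nM final) preincubated with compounds 15 min at room temperature, then 5'-biotin/3'-phosphotyrosine-FITC DNA substrate (15 nM final) added for 5 min. AlphaScreen beads (10 ug/ml final) added 10 min; cleavage lowers signal.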
# DT40 TDP1 CPT: qHTS for Inhibitors of human tyrosyl-DNA phosphodiesterase 1 (TDP1): qHTS in cells in presence of CPT. Potency, µM (series often up to 46.2 µM), inactives show top-dose activity change, negative = growth inhibition, usual class: inhibitors. 420,000 compounds, 12% hits. AID 686979, 2013. chicken DT40 Tdp1-/-;hTDP1 cells + 20 nM CPT, ATP luminescence, 48 h; also: % is scaled to controls: 0 for no effect and ±100 for the full control effect; nearly all actives have a fitted effect of over 55% in size
#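 Cell growth measured by CellTiter-Glo luminescence after a minimum 48 h, 37 C compound exposure with 20 nM CPT in Tdp1-knockout DT40 cells stably expressing hTDP1, seeded 400/well; qHTS titration format.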
# DT40 TDP1 no CPT: qHTS for Inhibitors of human tyrosyl-DNA phosphodiesterase 1 (TDP1): qHTS in cells in absence of CPT; DT40 Tdp1-/- hTDP1 cells, no CPT, ATP luminescence, 48 h; Potency, µM (top dose mostly 46.2 µM), without a hit: at the highest dose activity change, negative = growth inhibition, usual class: inhibitors; 420,000 compounds, 15% hits; also: % is scaled to controls: 0 for no effect and ±100 for the full control effect; nearly all actives have a fitted effect of over 55% in size
#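 Cells were dispensed at 400 per well, compounds added by pin tool, plates incubated ≥48 hr at 37 °C, then CellTiter-Glo added for 30 min at room temperature before luminescence reading. Line: DT40 Tdp1-/- complemented with hTDP1; camptothecin omitted.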
# ClpP mod: qHTS Assay for Activators of ClpP. purified B. subtilis ClpP, FRET peptide cleavage, 20 min. AID 651965, 2013. 340,000 compounds, 1.9% hits. ATP-dependent Clp protease proteolytic subunit (Bacillus subtilis (strain 168)), P80244. Potency, µM (top dose mostly 57.5 µM), inactives show at the highest dose activity change, negative = active; active = well fitted falling curve with a large enough effect; inconclusive = small, poorly fitted or top-dose-only effect; inactive = no such curve, though single readings can be large or run the other way; also: the source files actives as falling curves though it sought activators and does not explain the sign; nearly all actives have a fitted effect of over 65% in size
#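 Buffer: 100 mM Tris/HCl pH8, 100 mM KCl, 0.05% low protease BSA, 2.5% glycerol, 0.01% Tween-20. ClpP 10 microg/mL final; 20 min RT; delta FRET normalized to ADEP and DMSO controls.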
# Starred values were filed as active, the others as inactive; ? = inconclusive; nt = no result shown; [ ] = remark or other dose. Only some compounds are listed: those with a hit (about 17% of all), similar ones and a draw of the others. Unless noted, calls follow the shape of the dose curve; as a rule, active = well fitted curve in the direction sought with a large enough effect; inconclusive = small, poorly fitted or top-dose-only effect, or another doubt; inactive = no such curve, though single readings can be large; an effect the other way counts as inactive or inconclusive. Potency is read from the fitted curve at half-maximal effect.
SMILES,TDP1 inh,DT40 TDP1 CPT,DT40 TDP1 no CPT,ClpP mod
CSc1ccc(CCNC(=O)c2sc3ncccc3c2-n2cccc2)cc1,5.3%,16.4µM*,25.9µM*,-10.5%
COc1ccc(N=c2ssnc2Cl)cc1,7.5%,7.31µM*,9.2µM*,1.2%
CC(/C=C/c1ccc2c(c1)OCO2)=N\NC(=O)c1cccc([N+](=O)[O-])c1,7.5%,20.6µM*,14.6µM*,-1.3%
Cc1ccc(S(=O)(=O)Nc2cc(Cl)c(O)c3ncccc23)cc1,5.2%,2.31µM*,5.17µM*,0.9%
O=C1c2ccccc2C(c2nnnn2Cc2ccccc2)N1Cc1ccco1 (stereo not given),nt,-3.0%,-28.1%,-1.6%
COc1ccccc1Cn1c(=S)[nH]c2cc(C(=O)N3CCCC(C)C3)ccc2c1=O (stereo not given),nt,?,?,-1.9%
CSC1=NC(C)(C)C=C(/C=C/c2ccc(Cl)cc2)N1,2.9%,20.6µM*,16.4µM*,nt
Cc1ccc(NC(=O)c2ncn(CCCN3CCN(Cc4cccc5ccccc45)CC3)n2)cc1C,nt,20.6µM*,13µM*,-4.5%
CC1(c2ccc3ccccc3c2)NC(=O)N(CC(=O)N2CCN(Cc3ccc(C#N)cc3)CC2)C1=O (stereo not given),2.3%,3.26µM*,2.06µM*,-4.2%
CC1CCN(c2nc3ccc(C(=O)NCCCN4CCCCC4C)cc3s2)CC1 (stereo not given),nt,?,?,4.7%
CCOc1ccc(CSC(=N)N)cc1,0.0%,25.9µM*,18.4µM*,-0.2%
Cc1ccc2nc(N3CCN(c4ccc(F)cc4)CC3)c3nnnn3c2c1,-5.6%,7.31µM*,14.6µM*,-13.4%
COC(=O)C/C=C\[C@@H](C)[C@@H](/C=N\OC[C@@H](O)[C@H]1O[C@H]2OC(C)(C)O[C@H]2[C@@H]1O)NS(=O)(=O)c1ccc(C)cc1,9.0%[21 µM],nt,nt,nt
CC(=O)Nc1cc(-c2ccccc2CN(C)C)cn2c(-c3ccc(C(C)=O)cc3)cnc12,nt,?,16.4µM*,-9.7%
CCCCCN(CCCCC)c1ccc(/C=C/c2ccnc3ccccc23)cc1,nt,?,12.6µM*,1.9%
Cc1ccc(Cc2c(-c3cccc(Cl)c3)nc3cc(C)c(Br)c(C)n23)cc1,nt,-42.7%,?,-17.9%
Cc1onc(-c2ccccc2Cl)c1C(=O)Oc1ccc(Br)cc1,-9.3%[12.3 µM],-22.2%,-19.2%,-27.8%
CCCCC1=CC2=CC(=O)C(C)(OC(=O)CC)C(=O)C2=CN1Cc1ccco1 (stereo not given),7.7%[12.3 µM],?,-29.9%,0.6%
COC(=O)C1=C(C)N(Cc2ccccc2)C(=NCc2cccc(C(F)(F)F)c2)N[C@H]1c1cccc(F)c1,nt,6.51µM*,6.51µM*,-3.1%
COc1ccc(CC(C)Nc2ccccc2F)cc1 (stereo not given),-17.8%,-6.7%,-23.6%,-1.1%
CN(C)C(=O)c1cccc(COc2ccc(N3C(N)=NC(N)=NC3(C)C)cc2Cl)c1,nt,0.0184µM*,0.164µM*,0.7%
COc1ccc(NC(=O)CN(C)C2CCCCC2)c([N+](=O)[O-])c1,0.0%,?,?,1.2%
CCSc1nnc(NC(=O)CSc2nc3c(c(=O)n2CCOC)SC(C)C3)s1 (stereo not given),nt,16.4µM*,23.1µM*,0.2%
CCC12CN(C(=O)c3ccc(C)cc3)CC(CC)(CN(C(=O)c3ccc(C)cc3)C1)C2=O,0.0%,-6.1%,?,-0.1%
Cc1cccc(NC(=O)CCC(=O)N/N=C/c2ccc(O)cc2O)c1,nt,-94.2%,?,nt
